According to the supplement of paper PMC6555819:

Tests used:
Assay in all cases: PBM binding z-score (relative to random genomic background probes); higher = stronger binding; sequences stand for … in GC…GCGATTGACAGCGTAGAATGAAGG
[1] = system: PPARg:RXRa DBDmut IVT, anti-RXR (DBD mutation: RXRa K156A/R161A, NR concentration 270 nM, RXRa partner concentration 90 nM)
In short: (§1)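 Ligand-free nuclear receptor dimers were applied to custom Agilent 4×180K protein-binding microarrays whose double-stranded probes carried direct-repeat seeds, single-nucleotide variants, half-site ablations and random human genomic background sequences in 34-nt variable regions. Incubation lasted 1 h. Binding z-scores were computed against the random background probes from regression-normalized fluorescence.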

[2] = system: PPARg:RXRa IVT, anti-PPARg (NR concentration 270 nM, RXRa partner concentration 90 nM)
In short: as §1

[3] = system: PPARg DBDmut:RXRa IVT, anti-PPARg (DBD mutation: PPARg1 K132A/R137A, NR concentration 270 nM, RXRa partner concentration 90 nM)
In short: as §1

[4] = system: PPARg DBDmut IVT, anti-PPARg (DBD mutation: PPARg1 K132A/R137A, NR concentration 270 nM)
In short: as §1

[5] = system: PPARg homodimer (NR concentration 180 nM)
In short: as §1

[6] = system: PXR:RXRa (NR concentration 270 nM, RXRa partner concentration 90 nM)
In short: as §1

[7] = system: PXR homodimer (NR concentration 270 nM)
In short: as §1

[8] = system: RARa:RXR (NR concentration 270 nM, RXRa partner concentration 90 nM)
In short: as §1

[9] = system: RARa homodimer (NR concentration 270 nM)
In short: as §1

[10] = system: RARb:RXRa (NR concentration 270 nM, RXRa partner concentration 90 nM)
In short: as §1

Sequence | PBM binding z-score [1] | PBM binding z-score [2] | PBM binding z-score [3] | PBM binding z-score [4] | PBM binding z-score [5] | PBM binding z-score [6] | PBM binding z-score [7] | PBM binding z-score [8] | PBM binding z-score [9] | PBM binding z-score [10]
CCTTACGGGTCACTCCAGGTTATAGGATCGGAGT | 2.49 | 4 | 0.265 | 0.385 | 1.86 | 5.21 | 0.588 | 4.1 | 0.817 | 3.8
CGAACGAGGGCAGGAGTTGATAGCAAATGCCGAT | 1.98 | 1.44 | -0.723 | -0.762 | -0.323 | -0.216 | -0.229 | -0.159 | -0.0684 | 1.8
TGAATGCGGTTAAAGATCAGGGAACGTGGCGTCG | -0.715 | 0.725 | 0.416 | 0.69 | 0.0368 | -0.493 | -0.492 | -0.11 | -0.405 | 0.315
CCGACTGGGGCAGAAAGGTTACGATACCATCCGG | 1.98 | 2.35 | -0.302 | -0.0493 | 1.17 | 1.39 | -0.337 | 1.72 | -0.00415 | 1.92
AGAATGAGGTTATTAAGATCTGGGAATTGCGGTC | 3.21 | 1.94 | 0.564 | 0.21 | 0.467 | 1.16 | 0.379 | 1.66 | -0.145 | 1.29
ATATGTAGGTTAGGTGGGGTCATTCAGACTAGGC | 6.72 | 5.87 | 2.01 | 3.16 | 2.99 | 6.47 | 4.9 | 6.09 | 1.79 | 2.98
ACTAGCAAGCCAAGTTTGGGTCACTCAAACAAAG | -0.834 | 0.332 | -1.3 | -0.652 | -0.225 | 0.253 | -0.636 | 0.968 | -0.901 | 0.801
CCGACTGGGGCAAGTTTACCATAACGCACAGCCA | 3.19 | 2.78 | -0.473 | -0.469 | 0.332 | -0.0221 | 0.029 | 0.0414 | 0.4 | 1.02
ACTTACGGGCCAACGAGGTTATAGCACGCGTATA | 0.992 | 0.418 | 0.118 | 0.119 | 0.076 | 1 | 0.334 | 1.16 | 0.0529 | 1.05
CGTCGAAGGTCAAAGGTCAGTGAAGAGATGACGG | 3.46 | 5.8 | 1.49 | 1.99 | 5.11 | 7.05 | 1.1 | 8.65 | 2.42 | 5.92
TAGCCTAGGTCATTGGTCCAGTATAGTACGCATC | 2.05 | 2.93 | 0.413 | 0.614 | 1.51 | 1.76 | 0.043 | 2.39 | 0.179 | 3.58
TGGCCTAGGTCATTCAGGGGCCAGTATAGAAAGC | 1.06 | 2.22 | -0.515 | -0.779 | 1.82 | 2.48 | -0.213 | 3.77 | 0.313 | 3.94
TCGAGTAGGTTACGGGCATTCAGAATGGCGTCGA | 3.6 | 3.2 | -0.359 | -0.95 | -0.405 | 0.127 | -0.967 | 0.109 | -1.16 | 1.29
AGTCAAAGTTCAATAGGTAACGTAAGATTCAGCT | 1.07 | 3.4 | 1.2 | 1.2 | 2.73 | 4.19 | 3.15 | 3.34 | 1.83 | 4.8
CCTAGCAGGCCAATCTGCGTCACTCAAGGCTTGA | 1.32 | -0.303 | -1.31 | -0.968 | -0.505 | -0.683 | -0.513 | -0.426 | -0.164 | 0.0378
AATACAGGGTCATCGTAGGCCAGAGTGCGCACAG | 2.61 | 4.22 | 1.07 | 1.13 | 1.9 | 4.97 | 0.782 | 4.82 | 0.464 | 4.48
CCAGACAGGTGAAAGGTAACTGAGTCTGGTACGC | 2.15 | 3.28 | -0.148 | -0.636 | 1.11 | 0.918 | -0.224 | 1.83 | 0.0845 | 1.28
CGTCAAAGTTCAACTAAGGTAACGGAAAGCACGC | 0.353 | 2.18 | 0.489 | 0.064 | 3.4 | 5.37 | 3.68 | 3.89 | 1.31 | 5.45
CGTTCAAGGTCAATGCTAGGTCAGTGAAAGCATT | 4.31 | 4.8 | 0.872 | 0.0991 | 7.93 | 5.3 | 1.78 | 6.62 | 2.61 | 5.22
ATCGAAAGGTCGGGGTGAGTATAGAGAAAGGGAA | 1.56 | 2.45 | 1.09 | 2.25 | 1.98 | 2.77 | 1.39 | 3.03 | 1.53 | 3.83
TAGCCTAGGCCAGATCGGGCCAGTATACGCTATA | -0.93 | -0.678 | -0.211 | -0.658 | -1.06 | -0.946 | -0.923 | -0.593 | -1.1 | -0.396
CGTCCAAGGTCATAGGAGGTCAGTAAAGACAGAT | 3.22 | 4.57 | 1 | 1.13 | 5.13 | 6.88 | 4.18 | 6.22 | 2.02 | 5.38
TCGAGTAGGTTAGAGGCATTCAGAATGGCGTCGA | 1.65 | 0.965 | -0.829 | -0.771 | 0.087 | -0.51 | -0.852 | -0.767 | -0.955 | 0.0217
TCGAGTAGGTTACCAATGGGGCGTTCAGCTTTCT | 3.2 | 2.46 | -0.504 | -0.846 | 0.122 | -0.176 | -0.801 | 0.167 | -0.443 | 0.773
GATACAGGGTCACCTAGAGGCCAGAGTATGGAAA | 2.73 | 4.97 | 2.46 | 1.14 | 3.21 | 4.54 | 0.0767 | 6.04 | 0.306 | 4.56

Sequence | PBM binding z-score [1] | PBM binding z-score [2] | PBM binding z-score [3] | PBM binding z-score [4] | PBM binding z-score [5] | PBM binding z-score [6] | PBM binding z-score [7] | PBM binding z-score [8] | PBM binding z-score [9] | PBM binding z-score [10]
AGTTAAAGTTCATCTAGGTAACGTAAGATATGCT | 1.51 | 3.39 | 1.68 | 1.41 | 2.77 | 4.75 | 6.53 | 3.23 | 2.39 | 4.79
TCTATTAGTTGATTAGGGCAACAGAAACAGCGGA | 2.04 | 1.59 | 1.69 | 1.06 | 1.02 | 0.573 | 0.374 | 0.636 | 1.08 | 0.82
CCAGACAGCTGAGAAGGTAACTCAGCCTCGATTA | -0.628 | -0.629 | -0.497 | -0.867 | 0.219 | -0.733 | 0.0352 | -0.488 | -0.132 | -1.71
ATCGAAAGGTCGTGAGGTGAGCATACAGAAAGGC | 0.297 | 2.79 | 1.33 | 0.333 | 0.137 | 2.77 | 0.261 | 3.85 | 0.316 | 3.89
ACTCGCAGGACAAAGGTCAGAGCTACGCCAGTGA | 0.731 | 2.9 | 0.371 | -0.29 | 1.88 | 3.6 | 0.075 | 4.72 | 0.499 | 4.29
ATTCAAAGTTCAGGACGAGGTAACGTAAAGCACG | -0.268 | 1.33 | 1.03 | 0.76 | 1.93 | 2.95 | 1.44 | 3.01 | 0.385 | 4.19
TCTAGCAGGCCAGAGGGTCACACAAGAGGTACGG | 1.19 | 1.38 | -0.514 | -0.172 | 1.57 | 2.37 | -0.42 | 3.44 | 0.0542 | 2.62
ATATGTGGGTTAAGGGTCATTCAGGTTGGTTCGC | 7.01 | 7.51 | 2.4 | 2.39 | 3.88 | 5.53 | 3.93 | 6.07 | 3.29 | 3.59
CTCGAAAGGTCGTGCACAGGTGAGTATACCAAAC | 0.853 | 2.21 | 0.533 | 0.411 | 2.02 | 3.56 | 0.388 | 4.46 | 0.659 | 4.07
AGTCAAAGCTCATCTAGGTAACGTAAGATATGCT | 0.59 | 1.71 | 0.357 | 0.493 | -0.497 | -0.42 | -0.351 | -0.0294 | -0.0154 | -0.0836
CCTACTGGGGCATTCAGAGGTCATTGATCATATG | 4.5 | 5.15 | 0.018 | 0.266 | 2.6 | 5.08 | 2.1 | 4.67 | 0.372 | 3.45
ATATGTAGGTTCTCGGGTCATTCAGTTTGCGCAT | 4.81 | 4.65 | 1.63 | 2.01 | 1.96 | 4.05 | 8.95 | 3.37 | 1.01 | 2.15
CTCGAACGGTCGGTTGAGGTGAGTATACGGATAA | -0.509 | -0.343 | -0.772 | -0.429 | -1.41 | -0.224 | -0.776 | 0.779 | -1.48 | 0.604
AGAAAGAGGTTAAGATCAGGGAAACAGAATACAT | 1.12 | 1.52 | 1.97 | 0.819 | 1.02 | 1.37 | 0.655 | 1.89 | 0.728 | 2.4
GCGACTGGGGCAAAGCAGGTTCCCATAAGGTTGG | 3.87 | 2.9 | -1.3 | -1.28 | -0.328 | -0.524 | -0.517 | -0.168 | -1.06 | 0.44
AGAACGAGGGCACGCTGAGTTGATAGCTGAGTAG | 4.41 | 3.75 | 0.643 | 0.101 | 0.829 | 1.57 | 0.136 | 1 | -0.945 | 2.57
TCTTGTATATCAGCAGGTTAAGAAAGCTGGCCAA | 2.07 | 0.6 | 0.115 | 0.41 | 0.718 | 0.584 | 0.0851 | 0.998 | 0.982 | 0.687
TCTGCTAGGTCAACGATGGTCAGCCAATCTGCTA | 4.18 | 4.29 | 0.0146 | -0.247 | 1.87 | 1.6 | -0.979 | 2.02 | -0.83 | 4.26
TCGAGTTGGTCAAAGGTCACACACTCGAAATGCG | 1.75 | 5.88 | 1.98 | 1.49 | 8.37 | 6.29 | 1.41 | 7.61 | 4 | 4.9
TATACAGGGTCAAAGGCCAGAGTCCGAATGTCGA | 2.36 | 4.8 | 1.49 | 0.522 | 2.08 | 4.27 | 0.713 | 5.31 | 0.835 | 4.31
CGTCCAAGGTCAGAGAGGTCAATGAATGCCGAGT | 3.1 | 3.52 | -0.295 | -0.854 | 5.37 | 6.76 | 13.7 | 6.55 | 3.02 | 5.17
AGTCAAAGTTCACTCGGTAACGTAAGATTCAGCT | 0.841 | 2.9 | 1.02 | 1.36 | 2.4 | 4.21 | 2.5 | 3.1 | 1 | 4.76
CCTAGTAGGCCAATCTGGGTCACTCAAGGCTTGA | 6.2 | 6.35 | 0.0197 | -0.994 | 0.502 | 1.07 | -0.356 | 1.39 | -0.858 | 1.78
ACTCAAAGTTCACTAGGTAACGTAAGATTCAGCT | 3.09 | 4.19 | 1.81 | 1.14 | 3.86 | 4.2 | 3.09 | 3.17 | 3.01 | 4.95
